# PRMT1 FP inh = PRMT1 (human) inhibition, primary screen; Q99873; recombinant PRMT1, activity-based probe fluorescence polarization; inhibition, % at 2.79 µM; actives 1.3% (n = 370,000); AID 652257;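 active means inhibition above about 21% made by adding two undisclosed values, limit read from the data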
# Exocytosis inh = lytic granule exocytosis inhibition. actives 0.66% (n = 360,000). inhibition, % at 10 µM. TALL-104 LAMP-1 surface exposure, flow cytometry; cells stimulated with thapsigargin and PMA. AID 651702;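 active means inhibition above about 55%, limit read from the data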
# TLR9-MyD88 block = blocks human TLR9 binding to MyD88; Q9NR96+Q99836; inhibition, % at 4.98 µM; actives 0.21% (n = 340,000); CHO BLA complementation TLR9-MyD88, CCF4 FRET ratio;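 active means inhibition above the mean over all tested compounds plus 3 SD, cut at about 21% in these data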
# Target sequence (Q99836 whole entry, looked up): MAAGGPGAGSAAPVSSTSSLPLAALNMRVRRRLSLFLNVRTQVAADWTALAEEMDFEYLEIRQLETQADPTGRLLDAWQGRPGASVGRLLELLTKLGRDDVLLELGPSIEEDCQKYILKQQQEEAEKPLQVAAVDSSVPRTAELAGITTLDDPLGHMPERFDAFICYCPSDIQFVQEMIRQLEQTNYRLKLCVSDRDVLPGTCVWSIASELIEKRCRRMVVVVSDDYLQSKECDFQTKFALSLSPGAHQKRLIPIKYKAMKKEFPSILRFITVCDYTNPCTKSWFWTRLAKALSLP
# Target sequence (Q9NR96 whole entry, looked up): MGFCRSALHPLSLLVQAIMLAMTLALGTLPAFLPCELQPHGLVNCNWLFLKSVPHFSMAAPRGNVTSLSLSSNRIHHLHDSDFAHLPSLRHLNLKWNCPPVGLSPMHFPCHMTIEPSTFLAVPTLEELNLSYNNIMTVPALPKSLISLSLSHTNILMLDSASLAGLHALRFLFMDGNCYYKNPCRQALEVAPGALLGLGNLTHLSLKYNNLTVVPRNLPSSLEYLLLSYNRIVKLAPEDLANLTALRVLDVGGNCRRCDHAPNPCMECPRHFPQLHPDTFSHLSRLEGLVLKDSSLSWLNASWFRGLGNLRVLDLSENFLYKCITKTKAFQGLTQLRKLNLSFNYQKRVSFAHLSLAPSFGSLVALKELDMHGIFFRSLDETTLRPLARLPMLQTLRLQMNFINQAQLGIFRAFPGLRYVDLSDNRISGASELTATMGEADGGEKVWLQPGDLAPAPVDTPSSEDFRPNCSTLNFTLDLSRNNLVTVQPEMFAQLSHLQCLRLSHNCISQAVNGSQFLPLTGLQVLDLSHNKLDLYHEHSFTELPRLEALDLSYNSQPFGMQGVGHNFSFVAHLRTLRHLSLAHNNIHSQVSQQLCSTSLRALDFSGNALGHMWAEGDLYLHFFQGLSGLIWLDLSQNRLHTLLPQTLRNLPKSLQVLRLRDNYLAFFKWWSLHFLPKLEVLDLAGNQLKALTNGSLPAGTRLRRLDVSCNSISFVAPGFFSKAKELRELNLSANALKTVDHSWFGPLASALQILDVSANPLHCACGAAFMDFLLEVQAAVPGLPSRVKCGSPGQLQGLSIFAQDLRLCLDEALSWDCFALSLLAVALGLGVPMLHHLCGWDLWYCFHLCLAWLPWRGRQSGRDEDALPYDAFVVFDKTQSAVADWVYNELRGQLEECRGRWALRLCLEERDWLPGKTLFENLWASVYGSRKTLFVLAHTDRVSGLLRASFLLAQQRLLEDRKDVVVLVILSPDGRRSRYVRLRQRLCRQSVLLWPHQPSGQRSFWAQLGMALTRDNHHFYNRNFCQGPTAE
# TLR4 MyD88 comp = inhibitors of human TLR4-MyD88 binding; O00206+Q99836; HeLa CL3-4 TLR4/MyD88 BLA complementation, FRET ratio; inhibition, % at 8.4 µM; actives 0.18% (n = 200,000); in the data active means inhibition above about 25%
# ABHD5-PLIN5 inh = ABHD5-PLIN5 protein interaction inhibition; inhibition, % at 4 µM; actives 0.78% (n = 360,000); Q00G26+Q8WTS1; Split G. princeps luciferase complementation, luminescence, 4 h;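 active means inhibition above the mean inhibition across every tested compound plus 3 SD, cut at about 22% in these data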
# NOD2 RIPK2 PPI = NOD2-RIPK2 protein interaction inhibition. CHO BLA complementation NOD2-RIPK2, CCF4 ratio. inhibition, % at 4.98 µM. actives 0.38% (n = 360,000). AID 624267; in the data active means inhibition above about 21%
# ABHD5 PLIN5 conf = confirmation of human ABHD5-PLIN5 interaction inhibitors; inhibition, % at 4 µM; biochemical ABHD5-PLIN5 interaction, luminescence; actives 67% (n = 2,200); shares compounds with ABHD5-PLIN5 inh; AID 651612; in the data active means inhibition above about 23%
# HNF4 split-luc = counter-screen for ABHD5-PLIN5 inhibitors: HNF4 split-luciferase; shares compounds with ABHD5-PLIN5 inh; HNF4 dimerization, luminescence, biochemical; inhibition, % at 4 µM; actives 77% (n = 2,200); AID 651674;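 active means mean inhibition across replicate wells exceeding the computed hit threshold, cut at about 13% in these data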;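 further: light from luciferase halves that rejoin when HNF4 fusion proteins dimerize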
# NOD2 RIPK2 conf = confirmation of human NOD2-RIPK2 interaction inhibitors; shares compounds with NOD2 RIPK2 PPI; actives 70% (n = 1,200); CHO cells, NOD2-RIPK2 BLA complementation, CCF4 FRET; inhibition, % at 4.98 µM;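 active means mean inhibition across replicates above a set limit taken from the earlier primary screen, cut at about 21% in these data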
# BLA counter = counter-screen for NOD2-RIPK2 interaction inhibitors: BLA reporter; shares compounds with NOD2 RIPK2 PPI; inhibition, % at 4.98 µM; actives 57% (n = 1,200); CHO BLA reporter, CCF4 FRET ratio, counterscreen;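 active means mean inhibition above the low-control mean inhibition plus three low-control SD, cut at about 11% in these data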
# Exocytosis CP01 = blocks lytic granule exocytosis | shares compounds with Exocytosis inh | TALL-104 cells, LAMP-1 externalization, flow cytometry; stimulated with PMA plus thapsigargin | inhibition, % at 10 µM | actives 11% (n = 1,500) | AID 651954; in the data active means inhibition above about 60%
# PRMT1 confirm = confirmation of human PRMT1 inhibitors | shares compounds with PRMT1 FP inh | actives 42% (n = 3,300) | recombinant His-PRMT1, activity-based probe fluorescence polarization | AID 687036 | inhibition, % at 2.79 µM;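 active means mean inhibition across replicates above the hit cutoff derived for the earlier primary screen, cut at about 22% in these data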
# Numbers stand for hits; i = inactive; nt = not tested or not shown. Hits are enriched below; roughly 2.6% of the tested compounds scored in any of these assays.
SMILES,PRMT1 FP inh,Exocytosis inh,TLR9-MyD88 block,TLR4 MyD88 comp,ABHD5-PLIN5 inh,NOD2 RIPK2 PPI,ABHD5 PLIN5 conf,HNF4 split-luc,PRMT1 confirm,others
N#CC1=C(N)NC(=S)C(C(N)=O)C1c1ccc([N+](=O)[O-])cc1 (configuration not stated),67,i,i,i,52,i,i,i,i,
CCCC[C@H](C(=O)N(C)c1cccc(OC)c1)[C@@H](O)c1ccc(C(C)=O)cc1,i,nt,nt,nt,nt,nt,nt,nt,nt,
CCCOC(=O)c1c(NC(=O)CCC(=O)O)sc2c1CCCCC2,i,i,i,i,i,i,nt,nt,nt,
O=C(O)C(Cc1ccccc1)N1C(=O)C=CC1=O (configuration not stated),52,i,i,nt,75,i,67,107,64,
CC(C)[C@@H]1CC[C@@H](C)C[C@H]1OC(=O)C[n+]1cc(-c2ccc(Cl)cc2)n2c1CCCCC2,i,i,i,nt,i,i,nt,nt,nt,
CCOc1ccccc1NC(=O)/C(C#N)=C/c1c(C)nn(-c2ccc(F)cc2)c1Cl,i,i,i,i,i,i,nt,nt,nt,
C=CCn1c(=S)[nH]c2scc(-c3ccc(C)o3)c2c1=O,28,i,i,i,32,i,i,66,i,
O=C1/C(=C\c2ccco2)NC(=S)N1c1ccccc1,45,i,i,i,25,i,30,44,51,
COC(=O)[C@]12C[C@H](CC(=O)NCCCCc3ccccc3)C(=O)N(Cc3ccc(Cl)cc3Cl)C1=C[C@H](C(C)C)O[C@@H]2C1CC1,i,nt,nt,nt,nt,nt,nt,nt,nt,
CC1=CC(=O)c2ccccc2C1=O,i,i,i,i,i,i,nt,nt,nt,
O=C(Nc1cccc(N2C(=O)C=CC2=O)c1)c1cccs1,86,i,30,nt,30,22,48,96,94,NOD2 RIPK2 conf=74;BLA counter=12
COc1ccc(CCC[C@@H](CCC(=O)N(c2ccccc2)c2ccccc2)CCc2ccccc2)cc1,i,nt,nt,nt,nt,nt,nt,nt,nt,
O=C(CC1NC(=O)NC1=O)Nc1ccc(Cl)cc1 (configuration not stated),i,i,i,i,i,i,nt,nt,nt,
CC(=O)Nc1ccc(C(=O)/C=C/c2ccco2)cc1,36,i,i,i,29,i,52,57,27,
O=C(NC1CCCCC1)C(c1ccc(C(F)(F)F)cc1)n1c(=O)c(-c2ccco2)nc2ccccc21 (configuration not stated),29,i,nt,nt,85,i,90,13,i,
O=C(NC1CCCCC1)C(c1ccccc1)n1c(=O)c(-c2ccco2)nc2ccccc21 (configuration not stated),28,i,nt,nt,86,i,97,54,23,
O=c1[nH]sc2ccccc12,72,i,i,nt,65,i,66,109,86,
CCOc1cccc(C=NNc2nc(=O)cc(C(=O)OC)s2)c1O,i,nt,nt,nt,nt,nt,nt,nt,nt,
COc1ccc(N2C(=O)CC(Sc3nnc(-c4ccccc4)o3)C2=O)cc1 (configuration not stated),63,57,i,i,43,i,55,83,39,Exocytosis CP01=87
Cn1c(=O)c(Nc2ccc(O)cc2)c2c3c(cccc31)C(=O)c1ccccc1-2,105,i,i,i,25,i,22,20,32,
O=c1c2ccccc2c(-c2cccc(C(F)(F)F)c2)nn1-c1ccccc1,i,i,i,nt,i,i,nt,nt,nt,
Cc1nn(CCc2nc(-c3ccco3)cs2)c2[nH]c(=O)cc(C(F)(F)F)c12,34,i,i,i,41,i,i,16,i,
O=C(/C=C/c1cccnc1)c1cc(F)ccc1O,i,i,i,nt,i,i,nt,nt,nt,
O=S(=O)(/N=S1\CC=CCN1S(=O)(=O)c1ccccc1)c1ccccc1 (configuration not stated),41,i,i,nt,92,25,i,85,78,NOD2 RIPK2 conf=i;BLA counter=i
COC(=O)CCN1CCSCCS1(=O)=O,i,nt,nt,nt,nt,nt,nt,nt,nt,
SMILES,PRMT1 FP inh,Exocytosis inh,TLR9-MyD88 block,TLR4 MyD88 comp,ABHD5-PLIN5 inh,NOD2 RIPK2 PPI,ABHD5 PLIN5 conf,HNF4 split-luc,PRMT1 confirm,others
O=C1C=CC(=Nc2ccc3c(c2)Cc2cc(F)ccc2-3)O1,74,i,i,nt,29,i,33,60,87,
COC(=O)C1=C(C)N(Cc2ccc(C(F)(F)F)cc2)C(=NCC2CC2)NC1c1ccccc1C(F)(F)F (configuration not stated),i,nt,nt,nt,nt,nt,nt,nt,nt,
CCN(CC)C(=O)CC[C@H]1CC[C@]2(CCCN(Cc3nccs3)C2)O1,i,nt,nt,nt,nt,nt,nt,nt,nt,
CC1(C)C2CCC(CN=C(N)CSS(=O)(=O)O)C1C2 (configuration not stated),88,i,i,nt,61,i,78,52,69,
CCc1ccc2c(c1)NC(=O)C2(C)Cc1ccccc1 (configuration not stated),i,i,nt,nt,i,i,nt,nt,nt,
C=CCn1c(=S)[nH]c2sccc2c1=O,i,i,i,i,i,i,nt,nt,nt,

# Source: PubChem BioAssay
